Experimental data from PubChem BioAssay (NCATS).
Values joined by “and” are separate entries in the source; they are usually repeats but may differ in a detail not shown here. Equal entries are not always repeated. Results filed as inconclusive are left out. Active and inactive are the calls of the source. Calls come from the whole dose curve; as a rule, active = well fitted inhibition curve with a large enough effect; inconclusive = small, poorly fitted or top-dose-only effect; inactive = flat fitted curve, though single readings scatter. Where a SMILES comes first, the peptide text is derived from it. [ ]: non-standard residue; d: D form. pGlu = O=C1CC[C@@H](C(=O)O)N1; Thz = O=C(O)[C@@H]1CSCN1

Experiments:
Assay in all cases: qHTS profiling for inhibitors of Plasmodium falciparum proliferation (AID 504749); note: nearly all actives have a fitted effect of over 60% in size
Settings in all cases: P. falciparum in erythrocytes, SYBR Green DNA, 72 h; series mostly up to 28.7 µM
CP247 = tested on: CP247
Outline: (§1)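 Quantitative HTS: compounds pinned into medium, infected erythrocytes added (0.3% parasitemia, 2.5% hematocrit), 72 h culture at 37 C under 5% CO2. Saponin/Triton lysis with SYBR Green I, overnight RT, then fluorescence read.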

CP250 = tested on: CP250
Outline: as §1

CP252 = tested on: CP252
Outline: as §1

CP256 = tested on: CP256
Outline: as §1

CP260 = tested on: CP260
Outline: as §1

CP262 = tested on: CP262
Outline: as §1

CP265 = tested on: CP265
Outline: as §1

CP266 = tested on: CP266
Outline: as §1

CP268 = tested on: CP268
Outline: as §1

CP269 = tested on: CP269
Outline: as §1

CP286 = tested on: CP286
Outline: as §1

CP291 = tested on: CP291
Outline: as §1

CP297 = tested on: CP297
Outline: as §1

CP305 = tested on: CP305
Outline: as §1

CP315 = tested on: CP315
Outline: as §1

CP325 = tested on: CP325
Outline: as §1

CP329 = tested on: CP329
Outline: as §1

CP335 = tested on: CP335
Outline: as §1

DFO2036 = tested on: DFO2036
Outline: as §1

DIV14 = tested on: DIV14
Outline: as §1

Measured: Potency
Potency is the fitted concentration of half-maximal effect.

CC(C(=O)O)c1ccc2c(c1)[nH]c1ccc(Cl)cc12 (stereo not drawn)
inactive: all assays above

Nc1ccc(C(=O)O)c(O)c1
inactive: all assays above

C=CCN1C(=O)C(CC(C)C)NC1=S (stereo not drawn)
inactive: all assays above

Cc1[nH]cnc1CN1CCc2c(c3ccccc3n2C)C1=O
not listed: DIV14
inactive: all other assays above

[O-][n+]1ccccc1SSc1cccc[n+]1[O-]
active: CP247 0.891 µM | CP250 0.708 µM | CP252 1 µM | CP256 2 µM | CP260 0.708 µM | CP262 1.07 µM | CP265 1.26 µM | CP266 1.51 µM | CP268 0.849 µM | CP269 1.07 µM | CP286 0.891 µM | CP291 1.2 µM | CP297 1.35 µM | CP305 0.953 µM | CP315 1.69 µM | CP325 0.953 µM | CP329 1.35 µM | CP335 0.601 µM | DFO2036 0.891 µM | DIV14 0.757 µM

Clc1ccccc1-c1nc(-c2ccncc2)no1
not listed: DIV14
inactive: all other assays above

CCC1C(=O)OCC1Cc1cncn1C (stereo not drawn)
inactive: all assays above

Cc1ccc(C(=O)c2ccc(CC(=O)O)n2C)cc1
inactive: all assays above

COc1ccc(-c2cc(=S)ss2)cc1
inactive: all assays above

CCCCCCOc1ccccc1C(N)=O
inactive: all assays above

Cc1ccccc1CNc1ncnc2c1ncn2C1OC(CO)C(O)C1O (stereo not drawn)
inactive: all assays above

CC1(C)S[C@@H]2[C@H](NC(=O)[C@H](NC(=O)N3CCN(S(C)(=O)=O)C3=O)c3ccccc3)C(=O)N2[C@H]1C(=O)O
inactive: all assays above

O=C(/C=C/c1ccccc1)NCCO
inactive: all assays above

O=C(Nc1ccc(C(=O)O)c(O)c1)c1ccccc1
inactive: all assays above

C=CC(N)CCC(=O)O (stereo not drawn)
inactive: all assays above

COc1ccc(/C=C/C(=O)Nc2ccccc2C(=O)O)cc1OC
inactive: all assays above

O=C1CC[C@@H](C(=O)N2CSC[C@H]2C(=O)O)N1 ([pGlu]-[Thz]-OH)
inactive: all assays above

COc1cc2c3cc1Oc1cc(ccc1O)C[C@@H]1c4c(cc(OC)c(O)c4Oc4ccc(cc4)C[C@@H]3N(C)CC2)CC[N+]1(C)C
inactive: all assays above

O=C(O)c1ccccc1Nc1cccc(C(F)(F)F)c1
not listed: DIV14
inactive: all other assays above

C#C[C@]1(O)CC[C@H]2[C@@H]3CCc4cc(O)ccc4[C@H]3CC[C@@]21C
inactive: all assays above

CCCCCCCCCCCCCCCCCC(=O)O
inactive: all assays above

O=C(OCc1ccccc1)c1ccccc1
active: CP260 3.16 µM
inactive: all other assays above

Cc1ccc(O)c(-n2nc3ccccc3n2)c1
inactive: all assays above

C=CCCCCCCCCC(=O)O
inactive: all assays above

O=C(O)[C@H](CC(=O)N1C[C@H]2CCCC[C@H]2C1)Cc1ccccc1
inactive: all assays above

CCCOC(=O)c1ccc(O)cc1
inactive: all assays above

O=C(O)[C@H](O)[C@@H](O)[C@H](O)[C@H](O)CO
inactive: all assays above

CCCCCCCCCCCCCCCC(=O)OC(C)C
inactive: all assays above

O=C(O)/C=C/C(O)c1ccc(Cl)cc1 (stereo not drawn)
inactive: all assays above

C=C(Nc1ccc(OCC)cc1)Nc1ccc(OCC)cc1
inactive: all assays above

O=C(O)COc1ccc(C(=O)c2cccs2)c(Cl)c1Cl
inactive: all assays above

Nc1cc(-c2ccncc2)c[nH]c1=O
not listed: DIV14
inactive: all other assays above

COc1cc(/C=C/C(=O)N2CCN(CC(=O)N3CCCC3)CC2)cc(OC)c1OC
not listed: DIV14
inactive: all other assays above

Cc1c(Nc2ncccc2C(=O)O)cccc1C(F)(F)F
inactive: all assays above

CC(N)C(=O)OC(C)(C)Cc1ccc(Cl)cc1 (stereo not drawn)
inactive: CP250 | CP256 | CP262 | CP266 | CP315
active: CP297 9.53 µM | DIV14 9.53 µM

N=c1ccn2c(n1)O[C@H]1[C@H](O)[C@@H](CO)O[C@H]12
not listed: CP297
inactive: all other assays above

O=C(O)Cc1ccc(-c2ccccc2)cc1
not listed: CP335
inactive: all other assays above

CCCC(=O)OC[C@@H](OC(=O)CCC)[C@@H](OC(=O)CCC)[C@H](Cn1c2nc(=O)[nH]c(=O)c-2nc2cc(C)c(C)cc21)OC(=O)CCC
inactive: CP262 | CP266 | CP268 | CP269 | CP291 | CP297 | CP315 | CP325 | CP329 | DIV14

O=C(CCN1CCN(CCO)CC1)N1c2ccccc2Sc2ccc(C(F)(F)F)cc21
inactive: CP268 | CP297 | CP305 | CP315 | CP329
active: CP256 11.2 µM | CP260 11.2 µM | CP265 3.98 µM | CP286 12.6 µM | DIV14 9.53 µM

CC(=O)[C@]1(O)Cc2c(O)c3c(c(O)c2[C@@H](O[C@H]2C[C@H](N)[C@H](O)[C@H](C)O2)C1)C(=O)c1c(O)cccc1C3=O
active: CP247 5.62 µM | CP250 11.2 µM | CP260 3.55 µM | CP262 15.1 µM | CP268 12 µM | CP269 9.53 µM | CP286 2.24 µM | CP291 9.53 µM | CP297 13.5 µM | CP305 7.57 µM | CP325 15.1 µM | CP335 5.36 µM | DFO2036 7.94 µM | DIV14 4.26 µM

COc1cc(CNC(=O)CCCC/C=C/C(C)C)ccc1O
not listed: CP266
inactive: all other assays above

CN1[C@@H](CC(=O)c2ccccc2)CCC[C@H]1C[C@H](O)c1ccccc1
active: DIV14 13.5 µM
inactive: CP247 | CP250 | CP262 | CP266 | CP268 | CP269 | CP297 | CP315 | CP325 | CP335

COC(=O)C1=C(C)NC(C)=C(C(=O)OCC(C)C)C1c1ccccc1[N+](=O)[O-] (stereo not drawn)
active: CP256 10 µM | CP286 8.91 µM | CP291 12 µM | CP297 16.9 µM | CP325 12 µM | DIV14 10.7 µM

CC1OC1P(=O)(O)O (stereo not drawn)
not listed: CP260
inactive: all other assays above

CCCCCCCCCCCC(=O)[O][Sn]([CH2]CCC)([CH2]CCC)[O]C(=O)CCCCCCCCCCC
active: CP260 10 µM
not listed: CP286
inactive: all other assays above

O=C1CN(/N=C/c2ccc(-c3ccc([N+](=O)[O-])cc3)o2)C(=O)N1
active: CP247 4.47 µM
not listed: CP262 | DIV14
inactive: all other assays above

NC(=O)C(c1ccccc1)(c1ccccc1)[C@@H]1CCN(CCc2ccc3c(c2)CCO3)C1
active: DIV14 7.57 µM
inactive: CP250 | CP266 | CP269 | CP315 | CP325

Nc1c(CC(=O)O)cccc1C(=O)c1ccc(Br)cc1
not listed: CP297
inactive: all other assays above

CN1[C@@H]2CC[C@H]1CC(OC(c1ccccc1)c1ccccc1)C2 (stereo partly drawn)
inactive: CP250 | CP260 | CP266 | CP297 | CP315 | CP325 | CP329
active: CP256 12.6 µM | CP286 11.2 µM | DFO2036 12.6 µM | DIV14 2.39 µM and 1.9 µM

CCCCC[C@H](O)/C=C/[C@@H]1[C@@H](C/C=C\CCCC(=O)O)[C@@H](O)C[C@H]1O
not listed: CP335
inactive: all other assays above

C[S+](CC[C@H](N)C(=O)O)C[C@H]1O[C@@H](n2cnc3c(N)ncnc32)[C@H](O)[C@@H]1O (stereo partly drawn)
not listed: CP247 | CP250 | CP256 | CP265 | CP266 | DFO2036
inactive: all other assays above

CC1(C)[C@@H](O)CC[C@]2(C)[C@H]3C(=O)C=C4[C@@H]5C[C@@](C)(C(=O)O)CC[C@]5(C)CC[C@@]4(C)[C@]3(C)CC[C@@H]12
not listed: CP266
inactive: all other assays above

Oc1c(Br)cc(Br)c2cccnc12
not listed: CP262
inactive: all other assays above

O=c1[nH]c2ccccc2n1CCCN1CCN(C(c2ccccc2)c2ccccc2)CC1
inactive: CP262 | CP315
active: DIV14 13.5 µM

Nc1ccc(O)c(C(=O)O)c1
not listed: CP266
inactive: all other assays above

CN(C)c1ccc(C(=C2C=CC(=[N+](C)C)C=C2)c2ccccc2)cc1
inactive: CP262
active: CP247 6.31 µM | CP250 11.2 µM | CP252 12.6 µM | CP256 10 µM | CP260 7.08 µM | CP265 11.2 µM | CP266 12 µM | CP269 10.7 µM | CP286 2 µM | CP325 12 µM | CP335 4.78 µM

CC1(C)C[C@@H]1C(=O)N/C(=C\CCCCSC[C@H](N)C(=O)O)C(=O)O
not listed: CP260
inactive: all other assays above

Cc1cc(O)c2ccccc2c1O
not listed: CP250 | CP335 | DIV14
inactive: all other assays above
